Screening results deposited in PubChem by National Center for Advancing Translational Sciences (NCATS).
PLK1 PBD block – qHTS for Inhibitors of PLK1-PDB (polo-like kinase 1 - polo-box domain): Primary Screen; Plk1 PBD binding of FITC phosphopeptide, fluorescence polarization; Potency, µM, for the others: max response, negative = inhibition, hits mostly inhibitors; 360,000 tested, 2.8% active; AID 720504, 2013; note: series mostly up to about 57 µM; nearly all actives have a fitted effect of over 65% in size
TDP1 inh – qHTS Assay for Inhibitors of Tyrosyl-DNA Phosphodiesterase (TDP1). recombinant TDP1, AlphaScreen DNA substrate cleavage. Potency, µM (highest dose often 130 µM), without a hit: at the highest dose activity change, negative = inhibition, hits mostly inhibitors. 350,000 tested, 0.28% active. AID 485290, 2010; note: nearly all actives have a fitted effect of over 40% in size
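Recombinant human Tdp1 (E. coli-expressed, 1 nM final) preincubated with compounds 15 min at room temperature, then 5'-biotin/3'-phosphotyrosine-FITC DNA substrate (15 nM final) added for 5 min. AlphaScreen beads (10 ug/ml final) added 10 min; cleavage lowers signal.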
GCN5L2 inh – qHTS Assay for Inhibitors of GCN5L2. Histone acetyltransferase KAT2A (Homo sapiens), Q92830. GCN5L2 HAT assay, ThioGlo1 CoA-SH fluorescence. 390,000 tested, 0.21% active. AID 504327, 2011. Potency, µM (series often up to 58.9 µM), inactives show top-dose activity change, negative = inhibition, actives largely listed as inhibitors
Target sequence (Q92830 whole entry, looked up): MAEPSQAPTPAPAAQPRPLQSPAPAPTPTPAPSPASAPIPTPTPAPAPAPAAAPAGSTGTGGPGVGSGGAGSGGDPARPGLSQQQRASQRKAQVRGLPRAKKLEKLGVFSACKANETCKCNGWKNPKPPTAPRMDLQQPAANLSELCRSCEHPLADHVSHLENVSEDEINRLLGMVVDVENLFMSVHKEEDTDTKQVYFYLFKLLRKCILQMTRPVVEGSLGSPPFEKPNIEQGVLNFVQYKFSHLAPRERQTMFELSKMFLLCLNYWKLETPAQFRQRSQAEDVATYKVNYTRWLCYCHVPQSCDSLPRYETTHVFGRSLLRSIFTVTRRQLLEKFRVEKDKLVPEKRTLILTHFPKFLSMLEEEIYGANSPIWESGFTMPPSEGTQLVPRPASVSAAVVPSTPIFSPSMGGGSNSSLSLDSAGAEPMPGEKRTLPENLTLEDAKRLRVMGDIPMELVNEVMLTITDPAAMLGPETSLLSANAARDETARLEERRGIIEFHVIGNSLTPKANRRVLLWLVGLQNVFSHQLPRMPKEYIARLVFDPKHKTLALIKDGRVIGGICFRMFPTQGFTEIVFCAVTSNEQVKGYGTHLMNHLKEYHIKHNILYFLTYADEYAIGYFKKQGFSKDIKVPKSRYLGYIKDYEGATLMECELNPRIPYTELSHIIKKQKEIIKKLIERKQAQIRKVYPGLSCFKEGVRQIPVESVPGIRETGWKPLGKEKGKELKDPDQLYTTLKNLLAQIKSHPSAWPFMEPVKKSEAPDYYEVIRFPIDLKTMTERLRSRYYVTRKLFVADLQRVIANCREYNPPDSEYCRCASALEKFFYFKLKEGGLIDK
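Free CoA generated was detected with ThioGlo1 (50uM) fluorescence at Ex340nm/Em540nm, read immediately and after 20 min at room temperature. Enzyme, 20 nM in HEPES pH 7.5 buffer, saw compounds 15 min before adding 75uM H3(1-25) peptide and 70uM acetyl-CoA.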
TDP1 cell CPT – qHTS for Inhibitors of human tyrosyl-DNA phosphodiesterase 1 (TDP1): qHTS in cells in presence of CPT; chicken DT40 Tdp1-/-;hTDP1 cells + 20 nM CPT, ATP luminescence, 48 h; Potency, µM (titrated, usually from 46.2 µM), inactives show at the top dose activity change, negative = growth inhibition, usual class: inhibitors; 420,000 tested, 12% active; note: nearly all actives have a fitted effect of over 55% in size
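Chicken DT40 Tdp1-/- cells stably complemented with human TDP1 were seeded at 400 cells/well in medium containing 20 nM camptothecin, exposed to pin-transferred compounds, and grown at 37 °C for at least 48 hr. Viability was read as ATP luminescence.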
TDP1 cell noCPT – qHTS for Inhibitors of human tyrosyl-DNA phosphodiesterase 1 (TDP1): qHTS in cells in absence of CPT; Potency, µM (titrated, usually from 46.2 µM), inactives show top-dose activity change, negative = growth inhibition, hits mostly inhibitors; DT40 Tdp1-/- hTDP1 cells, no CPT, ATP luminescence, 48 h; 420,000 tested, 15% active; note: nearly all actives have a fitted effect of over 55% in size
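Chicken DT40 Tdp1-/- cells stably complemented with human TDP1 were seeded at 400 cells/well with DMSO in place of 20 nM camptothecin. After compound pinning, cells grew at least 48 hr at 37 °C; viability read by CellTiter-Glo luminescence.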
VDR inhibitor – Inhibitors of the vitamin D receptor (VDR): qHTS; 400,000 tested, 0.93% active; VDR-SRC2-3 peptide fluorescence polarization, 2 h; Potency, µM, without a hit: max response, negative = inhibition, actives largely listed as inhibitors; AID 504847, 2011; Vitamin D3 receptor (Homo sapiens), P11473
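FP read-out; VDR + SRC2-3 coactivator peptide; 23 nl compound by pintool; 2 h RT incubation; reagents held at 4 deg C, protected from light.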
Starred values were filed as active, the others as inactive; [ ] = remark or other dose. Only some compounds are listed: those with a hit (about 18% of all), similar ones and a draw of the others. Calls come from the whole dose curve; as a rule, active = well fitted curve in the direction sought with a large enough effect; inconclusive = small, poorly fitted or top-dose-only effect, or another doubt; inactive = no such curve, though single readings can be large; an effect the other way counts as inactive or inconclusive. % is set by controls: 0 for no effect and ±100 for the full control effect; potency is the fitted concentration of half-maximal effect.

For CCN[C@@H]1C[C@H](C)S(=O)(=O)c2sc(S(N)(=O)=O)cc21 the results were TDP1 inh 5.6%[21 µM], GCN5L2 inh 5.2%[21.4 µM] and VDR inhibitor -0.9%.
For CCOc1cc(C(c2c(C)[nH][nH]c2=O)c2c(C)[nH][nH]c2=O)ccc1OS(=O)(=O)c1ccc(C)cc1 the results were PLK1 PBD block inconclusive, TDP1 inh 14.0%, GCN5L2 inh -10.7%, TDP1 cell CPT -4.2%, TDP1 cell noCPT -9.2% and VDR inhibitor -6.7%.
CCN(CC)S(=O)(=O)c1ccc2c(c1)C(=NO)c1cc(S(=O)(=O)N(CC)CC)ccc1-2 was read as PLK1 PBD block 0.1%, TDP1 inh 0.0%, GCN5L2 inh -2.5%, TDP1 cell CPT 2.31µM*, TDP1 cell noCPT 2.31µM* and VDR inhibitor -17.0%.
Cc1cccc(C(=O)N2CCc3cc(CNC(=O)c4ccc(Br)o4)ccc32)c1 was read as TDP1 inh 8.3%, GCN5L2 inh 3.1%, TDP1 cell CPT 18.4µM*, TDP1 cell noCPT inconclusive and VDR inhibitor 15.4%.
For CCNC(=O)C1(C)CCN(C(=O)c2ccc3ccccc3c2)C1 (configuration not stated) the results were PLK1 PBD block -7.4%, TDP1 cell CPT 9.4% and TDP1 cell noCPT 5.4%.
Cc1cc(C)c(NC(=O)c2oc3c(c2C)-c2[nH]ncc2CC3)c(C)c1 was read as TDP1 inh 2.9%, GCN5L2 inh -2.4%, TDP1 cell CPT 16.4µM*, TDP1 cell noCPT 20.6µM* and VDR inhibitor 12.6%.
`O=C(C(=O)N1CCC(Cc2ccccc2)CC1)c1cccc(Br)c1` gave PLK1 PBD block -17.4%, TDP1 cell CPT inconclusive and TDP1 cell noCPT inconclusive.
`O=c1[nH]ncc(N2CCN(Cc3ccccc3)CC2)c1Cl` gave PLK1 PBD block -14.1%, TDP1 inh 5.6%, GCN5L2 inh -3.7%, TDP1 cell CPT 7.3%, TDP1 cell noCPT -25.2% and VDR inhibitor 0.5%.
`Cc1cccc(N2CCN(C(=O)Cc3ccccc3[N+](=O)[O-])CC2)c1C` gave PLK1 PBD block -2.7%, TDP1 inh 5.1%, GCN5L2 inh -4.6%, TDP1 cell CPT -18.0%, TDP1 cell noCPT 20.6µM* and VDR inhibitor -15.7%.
Screening CC(=O)Nc1ccccc1C(=O)C(=O)Nc1ccc(F)c(Cl)c1 returned PLK1 PBD block 2.3%, TDP1 inh 3.3%, GCN5L2 inh -8.7%, TDP1 cell CPT -8.0%, TDP1 cell noCPT inconclusive and VDR inhibitor 8.8%.
Screening C/C(=N\NC(=O)C1CC1)c1ccccc1O returned PLK1 PBD block -15.1%, TDP1 inh 2.7%, GCN5L2 inh 0.1%, TDP1 cell CPT 1.0%, TDP1 cell noCPT -21.9% and VDR inhibitor 7.0%.
`COc1ccc(OC)c(-c2cc(Cl)c3c(c2)CC(CNC(=O)c2cnn4cccnc24)O3)c1` (configuration not stated) gave TDP1 cell CPT 18.8%[9.04 µM] and TDP1 cell noCPT -14.5%.
CCc1ccc(OCC(=O)NNCC(=O)Nc2ccc(OC)cc2)cc1 was read as PLK1 PBD block -1.3%, TDP1 inh -0.3%, GCN5L2 inh 2.2%, TDP1 cell CPT -27.8%, TDP1 cell noCPT inconclusive and VDR inhibitor -16.6%.
C/C(=N\NC(=S)NCc1ccccc1)c1ccc2c(c1)OCCO2 was read as PLK1 PBD block -2.5%, TDP1 inh 4.9%, GCN5L2 inh -11.0%, TDP1 cell CPT 16.4µM*, TDP1 cell noCPT 23.1µM* and VDR inhibitor -23.3%.
COc1ccc(-c2noc(COC(=O)c3ccco3)n2)cc1OC was read as PLK1 PBD block 3.8%, TDP1 inh -1.1%, GCN5L2 inh -9.3%, TDP1 cell CPT -17.8%, TDP1 cell noCPT 0.9% and VDR inhibitor 8.0%.
COC(=O)C1(Cc2cc(-c3ccc([N+](=O)[O-])cc3)no2)CCN(C(=O)OC(C)(C)C)CC1 was read as PLK1 PBD block -11.3%, TDP1 inh 2.2%, GCN5L2 inh -9.1%, TDP1 cell CPT inconclusive, TDP1 cell noCPT 20.6µM* and VDR inhibitor -4.8%.
Screening N#CCCn1cc(/C=N/NC(N)=S)c(-c2ccc(-c3ccccc3)cc2)n1 returned PLK1 PBD block -17.1%, TDP1 inh 7.5%, GCN5L2 inh -10.8%, TDP1 cell CPT inconclusive, TDP1 cell noCPT 4.11µM* and VDR inhibitor 6.3%.
For N#Cc1c([N+](=O)[O-])cc([N+](=O)[O-])cc1S(=O)(=O)Cc1ccccc1 the results were PLK1 PBD block 1.06µM*, TDP1 inh 5.4%, GCN5L2 inh 14.1µM*, TDP1 cell CPT 0.206µM*, TDP1 cell noCPT 0.184µM* and VDR inhibitor 39.8µM*.
`COCC(=O)Nc1cc(C(=O)N2CC3CCC2C3)c2c(c1)nc(-c1ccncc1)n2C` (configuration not stated) gave TDP1 cell CPT 9.3%[9.04 µM] and TDP1 cell noCPT -4.4%.
CCCCN(C(=O)C(C)Oc1ccc(Br)cc1)c1c(N)n(Cc2ccccc2)c(=O)[nH]c1=O (configuration not stated) was read as PLK1 PBD block -0.7%, TDP1 inh 4.7%, GCN5L2 inh -0.6%, TDP1 cell CPT inconclusive, TDP1 cell noCPT inconclusive and VDR inhibitor 1.2%.
Screening CC(=O)O/C(=C\c1cn(C(C)=O)c2ccccc12)C(=O)O returned PLK1 PBD block 2.5%, TDP1 inh -3.1%, GCN5L2 inh -1.3%, TDP1 cell CPT -5.8%, TDP1 cell noCPT 21.9% and VDR inhibitor -0.1%.
Screening CCOC(=O)c1c(/N=C/N(C)C)sc(/C=N/Nc2ccccc2)c1-c1ccccc1 returned PLK1 PBD block 23.8µM*, TDP1 inh 4.5%, GCN5L2 inh inconclusive, TDP1 cell CPT inconclusive, TDP1 cell noCPT -21.9% and VDR inhibitor -19.7%.
COc1cc(OC)cc(-c2sc3ccc(OC)cc3c2C#CC2(N)CCCCC2)c1 was read as PLK1 PBD block 9.0%, TDP1 inh -0.1%, GCN5L2 inh -3.1%, TDP1 cell CPT inconclusive, TDP1 cell noCPT 14.6µM* and VDR inhibitor -12.8%.
`O=S(=O)(c1c(F)cccc1F)N1CCCC2CCCCC21` (configuration not stated) gave PLK1 PBD block -0.1%, TDP1 inh -8.3%, GCN5L2 inh -3.8%, TDP1 cell CPT inconclusive, TDP1 cell noCPT 20.6µM* and VDR inhibitor -4.7%.
